Compounds without any hit were thinned out: in the full panel of roughly 83,000, 20% have a hit.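 Cells were grown in 96-well plates and exposed to the test compound at a single concentration for 48 hours; results are reported as percent growth, with values below 10 considered active.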 The source made the active and inactive calls.
Each molecule was assayed on HL-60(TB) leukemia (assay: NCI-60 one-dose screen, 48 h (100 = growth as untreated, 0 = no growth, -100 = all killed)). Settings: 10 µM unless noted.
In the case of Nc1c(C(=O)Nc2ccccc2F)sc2nc3c(cc12)C(=O)CCC3, the growth is reported as 33.9% (inactive). In the case of CCOC(=O)c1c2c(n3cccc(Cl)c13)C(=O)c1ncccc1C2=O, the growth is reported as 34% (inactive). For CN(C)CSc1nc2ccccc2s1, the growth was 101% (inactive). For O=C(COc1cccc(/C=C2\Oc3ccc4ccccc4c3C2=O)c1)c1ccc([N+](=O)[O-])cc1, the growth was 94.8% (inactive). CC1(C)CC[C@]23CC[C@]4(C)[C@H](CC[C@@H]5[C@@]6(C)C/C(=C/O)C(=O)C(C)(C)[C@@H]6CC[C@]54C)[C@H]2[C@H]1OC3 was tested, and the growth was 102% (inactive). COc1cc(-c2c(C#N)c(-c3cccs3)nc3c2c(-c2ccccc2)nn3-c2ccccc2)ccc1O was tested, and the growth was 99.3% (inactive). With COc1ccc(C(=O)C(C)Br)cc1OC (stereo unspecified) the growth was 96.7% (inactive). O=C1CC2c3cc(-c4cc5ccccc5o4)ccc3CCN2C(=O)N1c1ccccc1 (stereo unspecified) was tested, and the growth was 69.9% (inactive). For CC(C)CCSc1nc(-c2ccc(F)cc2)c(C#N)c(N2CCN(C)CC2)n1, the growth was 73.8% (inactive). With COc1cc(/C=N/NC(=O)c2ccc(C(F)(F)F)nc2Nc2cc(Cl)ccc2C)cc(OC)c1OC the growth was 107% (inactive). For Cc1ccc(N)cc1CN1C(=O)c2ccccc2C1=O, the growth was 107% (inactive). For COc1ccccc1NS(=O)(=O)c1ccc2oc(SC(C)C)nc2c1, the growth was 53.6% (inactive). In the case of CC(=O)OCC1OC(OC2=C(CC=C(C)C)C(=O)c3ccccc3C2=O)C(OC(C)=O)C(OC(C)=O)C1OC(C)=O (stereo unspecified), the growth is reported as -36.7% (active). With NNCCc1ccc(NC(=O)CCCc2ccc(C(=O)Nc3ccccc3N)cc2)cc1 the growth was 32.6% (inactive). For CC1=CNNc2c3ncnc-3ncn21, the growth was 99.8% (inactive). For Cc1cc(N2CCN(C)CC2)nc(NCc2cc(Nc3ccnc4cc(Cl)ccc34)ccc2F)n1, the growth was -53.5% (active). With Cc1ccc(C(C)C)c(OCc2ccc(C(=O)N/N=C/c3cccc(O)c3O)cc2)c1 the growth was -4.57% (active). In the case of Nc1ncnc2[nH]c(=O)[nH]c12, the growth is reported as 140% (inactive). Cc1cc(C(=C2C=CC(=Nc3ccccc3)C=C2)c2ccc(Nc3ccccc3)cc2)ccc1N was tested, and the growth was 5.66% (active). O=C1c2ccccc2NC(n2sc3ccccc3c2=O)N1c1ccccc1 (stereo unspecified) was tested, and the growth was 87.9% (inactive). For COc1nc2ccccc2cc1/C=[N+](\[O-])c1ccccc1, the growth was -18.5% (active). In the case of O=C(Nc1ccc(F)cc1)Nc1ccc(Cl)c([N+](=O)[O-])c1, the growth is reported as -15.6% (active). C=C1CC[C@@H]2[C@](C)(COC(C)=O)[C@H](OC(C)=O)CC[C@@]2(C)[C@@H]1CC(NCc1ccccc1)C1=CCOC1=O (stereo partly specified) was tested, and the growth was -9.93% (active). With Cc1nn(-c2ccccc2)c(N)c1N=C1NC(=O)/C(=C/c2ccc(Br)cc2)S1 the growth was 77.9% (inactive). For O=C(O)c1cn(C2CC2)c2cc(N3CCN(C(=O)Nc4nc(-c5ccccc5)cs4)CC3)c(F)cc2c1=O, the growth was 3.14% (active). With COc1cccc2cc(-c3cc4ccccc4[nH]3)/c(=N/C(=S)Nc3ccc(C)cc3)oc12 the growth was 98.1% (inactive).

Reference: PubChem BioAssay (NCI)
